Each structure is given as a SMILES string. Values joined by “and” are separate entries in the source; they are usually repeats but may differ in a detail not shown here. Identical values can stand only once. Records with an inconclusive call do not appear. Entries that show only a call come without a potency. Active and inactive are the calls of the source. The call rests on the fitted dose curve.
Potency means the concentration at half of the fitted maximal effect.

This assay can be described thus: qHTS assay to identify small molecule agonists of H2AX - cell viability counter screen (AID 1224847). Further: nearly all actives have a fitted effect of over 30% in size. On activity change, negative = cytotoxicity: top concentration of the series differs between compounds. The conditions noted are these: CHO-K1 viability, CellTiter-Glo luminescence, 3 h; series mostly up to 154 µM; activity change, negative = cytotoxicity: at the top concentration. From the text: National Center for Advancing Translational Sciences [NCATS]
NIH Chemical Genomics Center [NCGC]
U.S. Environmental Protection Agency [EPA]
National Institutes of Environmental Health Sciences [NIEHS]
National Toxicology Program [NTP]
U.S. Food and Drug Administration [FDA]
HTRF phospho-H2AX (Ser139) assay (Cisbio Bioassays, US) enables the quantitative detection of the histone variant H2AX when phosphorylated on serine 139. When double-stranded DNA breaks, either by ionizing radiation or endogenous physiological processes, H2AX becomes phosphorylated at Ser139. This phospho-Ser139 serves as a sensitive biomarker for the detection of such breaks, localizing the site of DNA repair. So, HTRF phospho-H2AX Ser139 is a pertinent assay to study genome stability, the cell cycle, DNA repair, and it serves as a biomarker for cancer, and to understand aging. Wild type CHO-K1 cells were used to identify the inducers of Phospho-H2AX Ser 139 from the Tox21 compound collections. Also cytotoxicity of the Tox21 10K compound library against the CHO-K1 cell line was tested by measuring the cell viability using CellTiter-Glo assay (Promega, Madison, WI).
Tox21 Assay Protocol Summary:
The CHO-K1 cells suspended in culture medium containing 10% FBS were dispensed at 1000 cells/ 3 ul/well in 1536-well white wall/solid bottom plates (Greiner Bio-One North America, NC) using a Multidrop Combi (Thermo Fisher Scientific Inc., Waltham, MA). After the assay plates were incubated at 37C overnight, 23 nl of compounds at 15 concentrations (from 5-48 columns) or positive control (from 1 to 4 columns) were transferred to the assay plates using a Pintool station (Wako, San Diego, CA) into each well resulting in a final DMSO concentration of 0.76%. After 3hr incubation at 37C, 3 uL/well CellTiter-Glo luminescent cell viability reagent (Promega Corporation, Madison, WI) was added using a Flying Reagent Dispenser (FRD) (Aurora Discovery, CA). After incubation at room temperature for 30 min, the luminescence intensity was read using a ViewLux plate reader (PerkinElmer, Waltham, MA).
Take `Cc1ccc(N)c(S(=O)(=O)O)c1`: the Potency entry is “inactive”.
Same read-out and setting: to `O=S(=O)(Oc1ccc(Cl)cc1Cl)c1ccccc1` belongs 91.4 µM (active) and 50.5 µM (active); to `NS(=O)(=O)c1cc2c(cc1Cl)NC=NS2(=O)=O`, “inactive”.
Regarding `Oc1ccc(OCc2ccccc2)cc1`, the “activity change, negative = cytotoxicity” value is -6.25% [at 70.9 µM] (inactive).
With `Cc1cc(Cc2ccc(N)c(C)c2)ccc1N`, the Potency entry is “inactive”.
With `C=C(C)C(=O)OCCC[Si](OC)(OC)OC`, the Potency entry was “inactive”.
On the same count and under the same terms, to `COC(=O)c1ccc(C(=O)OC)cc1` belongs “inactive”; to `Oc1c(Cl)cc(Cl)c(Cl)c1Cl`, 111 µM (active).
Take `O=C(O)c1cc(-c2ccccc2)nc2ccccc12`: the Potency result was “inactive”.
Same read-out and setting: to `CC1(C)CC(N=C=O)CC(C)(CN=C=O)C1` (stereo not given) belongs “inactive”; to `CC(C)Cc1ccccc1`, “inactive”.
On the same count and under the same terms, to `CCCCOCCOCCOC(=O)CCCCC(=O)OCCOCCOCCCC` belongs “inactive”; to `C=C(C#N)C(=O)OCC`, “inactive”.
On the same count and under the same terms, to `Cn1c([N+](=O)[O-])cnc1COC(N)=O` belongs “inactive”; to `Clc1ccc(Cl)c(Cl)c1Cl`, “inactive”; to `CC(=O)CCc1ccccc1`, “inactive”.
Consider `CC(C)(C)C(=O)C1C(=O)c2ccccc2C1=O`, for which the Potency was 88.9 µM (active) and 56.6 µM (active).
In the case of `CCCCCCCCCCCCOCC1CO1` (stereo not given), the “activity change, negative = cytotoxicity” value was 3.78% (inactive).
`OC[C@@H](O)[C@@H](O)[C@H](O)[C@@H](O)CO`: the Potency result was “inactive”.
The same measure, in the same setting: to `CCCCOCCO` belongs “inactive”.
As to `Cc1cc(=O)[nH]c(C(C)C)n1`, the Potency entry was “inactive”.
Same read-out and setting: to `ClC1=C(Cl)C(Cl)(Cl)C(Cl)=C1Cl` belongs “inactive”; to `NC(=O)NNc1ccccc1`, “inactive”.
The same measure, in the same setting: for `CN(C)c1ccc(C(=N)c2ccc(N(C)C)cc2)cc1` the value was 39.6 µM (active) and 24.4 µM (active); for `O=[N+]([O-])c1cccc(Cl)c1`, “inactive”; for `Cc1cc(O)cc(C)c1Cl`, “inactive”.
The same measure, in the same setting: for `Cc1ccc(C(=O)O)o1` the value was “inactive”; for `OC[C@@H](O)[C@H](O)[C@H](O)[C@@H](O)CO`, “inactive”; for `COCC(C)O` (stereo not given), “inactive”.
Consider `CCc1ccccc1O`, for which the Potency entry was “inactive”.
Still for that read-out and setting: to `CC(C)(C)C1CCC(O)CC1` (stereo not given) belongs “inactive”.
Regarding `CCCCC/C=C\C/C=C\CCCCCCCC(=O)OC`, the “activity change, negative = cytotoxicity” value was 1.19% (inactive).
`CC(C)NCC(O)COc1cccc2ccccc12` (stereo not given): the Potency result was “inactive”.
`NCCNCCNCCNCCN`: the Potency result is “inactive”.
Take `O=Nc1ccc(O)cc1`: the “activity change, negative = cytotoxicity” value was -5.88% (inactive).
On to `O=C(c1cc(O)c(O)c(O)c1)c1ccc(O)c(O)c1O`, for which the Potency entry was “inactive”.
The same measure, in the same setting: for `OCC#CCO` the value was “inactive”; for `CCOC(=O)/C=C\C(=O)OCC`, “inactive”; for `CCC(C)C=O` (stereo not given), “inactive”.
Same read-out and setting: for `Oc1ccc2ccccc2c1` the value was “inactive”.

For the origin of these results see PubChem BioAssay (Tox21).
